Records with an inconclusive call do not appear. The source made the active and inactive calls. Calls come from the whole dose curve; as a rule, active = well fitted cell-killing curve with a large enough effect; inconclusive = small, poorly fitted or top-dose-only effect, or effect the other way; inactive = flat fitted curve, though single readings scatter.
Tests used:
Experiment in all cases: Primary qHTS to identify gynecologic anti-cancer compounds using libraries of approved drugs and bioactive compounds (AID 1345084); note: nearly all actives have a fitted effect of over 55% in size
Details in all cases: Gynecologic cancer cell panel viability, ATPlite luminescence, 48 h; series mostly up to 57.5 µM
[1] = tested on: OV90
Procedure, shortened: (§1)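 48 h compound exposure at 37 C, 5% CO2; five-point qHTS. ATPlite luminescence readout of cell ATP.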

[2] = tested on: PA-1
Procedure, shortened: as §1

[3] = tested on: SKOV3
Procedure, shortened: as §1

[4] = tested on: Tov-21-G
Procedure, shortened: as §1

[5] = tested on: Tov112D
Procedure, shortened: as §1

Measured: Potency
Potency is the fitted concentration of half-maximal effect.

CC1CC(=O)C2=C(CCC3(O)C(O)c4c(O)cccc4C(=O)C23O)C1 (stereo not given)
inactive: all assays above

CC1C(OC(=O)c2ccccc2)C(O)C2C(C(=O)O)=COC(OC3OC(CO)C(O)C(O)C3O)C12 (stereo not given)
inactive: all assays above

COc1cc2occc2c(O[C@@H]2O[C@H](CO)[C@@H](O)[C@H](O)[C@H]2O)c1CCC(=O)O
inactive: all assays above

O=C(O[C@H]1[C@@H]2C[C@@H]3OC[C@](O)([C@@H]1Cl)[C@H]2C(O[C@@H]1O[C@H](CO)[C@@H](O)[C@H](O)[C@H]1O)O3)c1ccc(O)c(O)c1 (stereo not given in full)
inactive: all assays above

C=C1C[C@]23C[C@H]1CC[C@H]2[C@@]12CC[C@H](O)[C@@](C)(C(=O)O1)[C@H]2[C@@H]3C(=O)O
inactive: all assays above

CC(C)CC1NC(=O)C2CC3(O)c4ccccc4NC3N2C1=O (stereo not given)
inactive: all assays above

CN1CCc2nc(C(=O)N[C@@H]3C[C@@H](C(=O)N(C)C)CC[C@@H]3NC(=O)C(=O)Nc3ccc(Cl)cn3)sc2C1
inactive: all assays above

Cc1c(NC(=O)c2cc(C(N)=O)nc3cc(F)ccc23)c(C(F)(F)F)nn1Cc1ccc(C#N)cc1
active: [3] 2.24 µM
inactive: all other assays above

CC(/C=C/C1=CC2=CC(=O)C(C)(O)C(O)C2=CO1)=C\C(C)CCO (stereo not given)
inactive: all assays above

CCc1c(-c2ccccc2)c(-c2ccccc2)nn1-c1ccccc1-c1cccc(OCC(=O)O)c1
inactive: all assays above

CC1=CC(=O)CC(C)(C)C1CCC(C)O[C@@H]1O[C@H](CO[C@@H]2OC[C@@H](O)[C@H](O)[C@H]2O)[C@@H](O)[C@H](O)[C@H]1O (stereo not given in full)
inactive: all assays above

C[C@H](NC(c1cccc2[nH]c(=O)c(=O)[nH]c12)P(=O)(O)O)c1ccc(Br)cc1 (stereo not given in full)
inactive: all assays above

CCOC(=O)CCN(C(=O)c1ccc2c(c1)nc(CNc1ccc(C(=N)N)cc1)n2C)c1ccccn1
inactive: all assays above

COc1ccc2cc(C(C)C(=O)Oc3ccc(C(N)=S)cc3)ccc2c1 (stereo not given)
inactive: all assays above

CC(=O)N1CCN(C(=O)Cc2ccc(Nc3ncc(F)c(Nc4ccc(C(=O)Nc5ccccc5Cl)cc4)n3)cc2)CC1
active: [2] 11.2 µM | [3] 22.4 µM | [4] 25.1 µM | [5] 3.98 µM
inactive: [1]

CCc1cccc(CC)c1NC(=O)c1nn(C)c2c1CCc1cnc(Nc3ccc(C(=O)NC4CCN(C)CC4)cc3OC(F)(F)F)nc1-2
inactive: all assays above

C/C(=C\CCC(C)CCO)C(=O)O[C@@H]1[C@@H](O)[C@H](OC2OC=C(C(=O)O)C3CCC(C)(O)C23)O[C@H](CO)[C@H]1O (stereo not given in full)
inactive: all assays above

CC(C)CC(=O)O[C@@H]1OC=C(CO[C@@H]2O[C@H](CO)[C@@H](O)[C@H](O)[C@H]2O)[C@H]2[C@@H]3O[C@H]3[C@@](O)(CO)[C@@H]12
inactive: all assays above

O=S(=O)(NC1CCC(c2cc(F)ccc2F)(S(=O)(=O)c2ccc(Cl)cc2)CC1)C(F)(F)F (stereo not given)
inactive: all assays above

CC1(C)CC[C@]2(C(=O)O[C@@H]3O[C@H](CO)[C@@H](O)[C@H](O)[C@H]3O)CC[C@]3(C)C(=CCC4[C@@]5(C)C[C@@H](O)[C@H](O)[C@](C)(C=O)C5CC[C@]43C)[C@@H]2[C@@H]1O (stereo not given in full)
inactive: all assays above

COc1cc(/C=C/C(=O)OC[C@H]2O[C@@](CO)(O[C@H]3O[C@H](CO)[C@@H](O)[C@H](O)[C@H]3O)[C@@H](OC(=O)/C=C/c3ccc(O)c(OC)c3)[C@@H]2O)ccc1O
inactive: all assays above
